“And” between values parts separate entries of the source, which are not always exact repeats. Equal entries are not always repeated. More than one record can exist for a structure, and the calls need not agree. The source made the active and inactive calls. How the source made its calls: active means hit-call score of the fitted dose curve at least 0.9, where 1 is the maximum; inactive means score below 0.9.
test: BSK_SAg_Proliferation: Cell Proliferation Assessment in the BioMAP Diversity Plus: SAg Assay (AID 2283095); conditions: primary human HUVEC with PBMC;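 further: relative cell number as total protein by SRB absorbance in sub-confluent culture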
Summary of the method: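 A human primary co-culture of umbilical vein endothelium and blood mononuclear cells receives compound; relative cell number is quantified at 96 h by SRB staining and 560 nm absorbance, with DMSO-referenced bidirectional curve fitting.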

Row | SMILES | outcome | AC50
1 | FC(F)(F)C(F)(F)C(F)(F)C(F)(F)C(F)(F)C(F)(F)CCS | inactive | –
2 | O=C(O)C(F)(F)C(F)(F)OC(F)(F)F | inactive | –
3 | FC(F)(I)C(F)(F)C(F)(F)C(F)(F)I | – | 54.2 µM (active) and 54.1 µM (active) and 46.5 µM (active)
4 | O=C(Cl)C(F)(F)C(F)(F)C(F)(F)C(F)(F)C(F)(F)C(F)(F)C(F)(F)C(F)(F)F | inactive | –
5 | NC(=O)C(F)(F)C(F)(F)C(F)(F)C(F)(F)F | inactive | 30 µM (active)
6 | OCC(F)(F)C(F)(F)C(F)(F)C(F)F | inactive | –
7 | C=CC(=O)OCC(F)(F)C(F)(F)C(F)(F)C(F)(F)C(F)(F)C(F)(F)C(F)(F)F | inactive | 20 µM (active)
8 | O=C(O)C(F)(F)C(F)(F)C(F)F | inactive | –
9 | FC1CC(F)(F)C(F)(F)C1(F)F (stereo not given) | inactive | –
10 | OCCCC(F)(F)C(F)(F)C(F)(F)C(F)(F)C(F)(F)C(F)(F)C(F)(F)F | – | 16.8 µM (active) and 16.3 µM (active)
11 | CCc1c(Br)c(Br)c(Br)c(Br)c1Br | inactive | –
12 | O=C(CC(=O)C(F)(F)C(F)(F)F)C(F)(F)F | inactive | –
13 | O=P(O)(O)OCCC(F)(F)C(F)(F)C(F)(F)C(F)(F)C(F)(F)C(F)(F)F | inactive | –
14 | FC(F)(F)C(F)(F)C(F)(F)C(F)(F)C(F)(F)C(F)(F)C(F)(F)I | inactive | –
15 | CCO[Si](CCC(F)(F)C(F)(F)C(F)(F)C(F)(F)C(F)(F)C(F)(F)F)(OCC)OCC | inactive | –
16 | O=C(O)C(F)(F)C(F)(F)C(F)(F)C(F)(F)C(F)(F)C(F)(F)C(F)(F)C(F)(F)C(F)(F)C(F)F | – | 47.8 µM (active) and 54.6 µM (active)
17 | CC(C)(C)C(=O)CC(=O)C(F)(F)C(F)(F)C(F)(F)F | inactive | –
18 | CCCCCCCCC(F)(F)C(F)(F)C(F)(F)C(F)(F)C(F)(F)C(F)(F)F | inactive | –
19 | FC(F)(F)C(F)(F)C(F)(F)C(F)(F)CCI | – | 30 µM (active)

Row | SMILES | outcome | AC50
20 | FC(F)(F)C(F)(F)C(F)(F)C(F)(F)C(F)(F)C(F)(F)C(F)(F)C(F)(F)CCS | inactive | –
21 | FC(F)(Br)C(F)(F)C(F)(F)C(F)(F)C(F)(F)C(F)(F)Br | inactive | –
22 | FC(F)(F)C(F)(F)C(F)(F)C(F)(F)C(F)(F)CCI | inactive | 44 µM (active)
23 | FC(F)(F)C(F)(F)CNCC(F)(F)C(F)(F)F | inactive | –
24 | FC(F)(F)C(F)(F)C(F)(F)C(F)(F)C(F)(F)C(F)(F)CC1CO1 (stereo not given) | inactive | –
25 | O=C(O)C=C(C(F)(F)F)C(F)(F)F | – | 43 µM (active) and 27.2 µM (active)
26 | FC(F)(F)C(F)(F)C(F)(F)C(F)(F)C(F)(F)C(F)(F)C(F)(F)C(F)(F)F | inactive | –
27 | O=C(O)C(F)(F)C(F)(F)C(F)(F)C(F)(F)C(F)(F)C(F)(F)C(F)(F)C(F)(F)Cl | inactive | 54.5 µM (active)
28 | FC(F)(F)C(F)(F)C(F)(F)C(F)(F)C(F)(F)C(F)(F)C(F)(F)Br | inactive | –
29 | O=C(O)C(F)(F)C(F)(F)C(F)(F)C(F)(F)C(F)(F)C(F)(F)C(F)(F)C(F)(F)C(F)(F)C(F)(F)C(F)(F)C(F)(F)C(F)(F)F | inactive | –
30 | C=CC/C=C/C/C=C/C/C=C/C | inactive | –
31 | O=C(O)C(F)(OC(F)(F)C(F)(OC(F)(F)C(F)(F)C(F)(F)F)C(F)(F)F)C(F)(F)F (stereo not given) | inactive | –
32 | O=S(=O)(OCC(F)F)C(F)(F)F | inactive | –
33 | O=C(O)C(F)(F)C(F)(F)C(F)(F)C(F)(F)C(F)(F)C(F)(F)C(F)(F)C(F)(F)C(F)(F)C(F)(F)C(F)(F)C(F)(F)F | inactive | –
34 | N=C(N)C(F)(F)C(F)(F)C(F)(F)C(F)(F)C(F)(F)C(F)(F)C(F)(F)F | – | 45 µM (active) and 47.4 µM (active)
35 | CCCCCCOC(=O)c1ccccc1O | – | 38.7 µM (active) and 45.4 µM (active)
36 | C=C(C)C(=O)OCCC(F)(F)C(F)(F)C(F)(F)C(F)(F)C(F)(C(F)(F)F)C(F)(F)F | inactive | –
37 | CC(CCl)OP(=O)(OC(C)CCl)OC(C)CCl (stereo not given) | inactive | –

test: BSK_SAg_SRB: Viability Assessment in the BioMAP Diversity Plus: SAg Assay (AID 2283096); conditions: primary human HUVEC with PBMC;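 further: cells read one day after compound addition; hits may be either gain or loss of signal compared with DMSO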
Summary of the method: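 This overt-cytotoxicity endpoint quantifies protein in human endothelial/PBMC co-cultures at 24 h using SRB absorbance (560 nm) after trichloroacetic acid fixation. Values reflect signal change from the DMSO negative control, fitted bidirectionally.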

Row | SMILES | outcome | AC50
38 | FC(F)(F)C(F)(F)C(F)(F)C(F)(F)C(F)(F)C(F)(F)CCS | inactive | –
39 | O=C(O)C(F)(F)C(F)(F)OC(F)(F)F | inactive | –
40 | FC(F)(I)C(F)(F)C(F)(F)C(F)(F)I | inactive | –
41 | O=C(Cl)C(F)(F)C(F)(F)C(F)(F)C(F)(F)C(F)(F)C(F)(F)C(F)(F)C(F)(F)F | – | 42.7 µM (active) and 42.8 µM (active) and 30 µM (active)
42 | NC(=O)C(F)(F)C(F)(F)C(F)(F)C(F)(F)F | inactive | –
43 | OCC(F)(F)C(F)(F)C(F)(F)C(F)F | inactive | –
44 | C=CC(=O)OCC(F)(F)C(F)(F)C(F)(F)C(F)(F)C(F)(F)C(F)(F)C(F)(F)F | inactive | –
45 | O=C(O)C(F)(F)C(F)(F)C(F)F | inactive | –
46 | FC1CC(F)(F)C(F)(F)C1(F)F (stereo not given) | inactive | –
47 | OCCCC(F)(F)C(F)(F)C(F)(F)C(F)(F)C(F)(F)C(F)(F)C(F)(F)F | – | 51.4 µM (active) and 44.9 µM (active)
48 | CCc1c(Br)c(Br)c(Br)c(Br)c1Br | inactive | –
49 | O=C(CC(=O)C(F)(F)C(F)(F)F)C(F)(F)F | inactive | –
50 | O=P(O)(O)OCCC(F)(F)C(F)(F)C(F)(F)C(F)(F)C(F)(F)C(F)(F)F | inactive | –
51 | FC(F)(F)C(F)(F)C(F)(F)C(F)(F)C(F)(F)C(F)(F)C(F)(F)I | inactive | –
52 | CCO[Si](CCC(F)(F)C(F)(F)C(F)(F)C(F)(F)C(F)(F)C(F)(F)F)(OCC)OCC | inactive | –
53 | O=C(O)C(F)(F)C(F)(F)C(F)(F)C(F)(F)C(F)(F)C(F)(F)C(F)(F)C(F)(F)C(F)(F)C(F)F | – | 47.3 µM (active) and 45.8 µM (active)
54 | CC(C)(C)C(=O)CC(=O)C(F)(F)C(F)(F)C(F)(F)F | inactive | –
55 | CCCCCCCCC(F)(F)C(F)(F)C(F)(F)C(F)(F)C(F)(F)C(F)(F)F | inactive | –
56 | FC(F)(F)C(F)(F)C(F)(F)C(F)(F)CCI | inactive | –

Row | SMILES | outcome | AC50
57 | FC(F)(F)C(F)(F)C(F)(F)C(F)(F)C(F)(F)C(F)(F)C(F)(F)C(F)(F)CCS | inactive | –
58 | FC(F)(Br)C(F)(F)C(F)(F)C(F)(F)C(F)(F)C(F)(F)Br | inactive | –
59 | FC(F)(F)C(F)(F)C(F)(F)C(F)(F)C(F)(F)CCI | inactive | –
60 | FC(F)(F)C(F)(F)CNCC(F)(F)C(F)(F)F | inactive | –
61 | FC(F)(F)C(F)(F)C(F)(F)C(F)(F)C(F)(F)C(F)(F)CC1CO1 (stereo not given) | inactive | –
62 | O=C(O)C=C(C(F)(F)F)C(F)(F)F | inactive | –
63 | FC(F)(F)C(F)(F)C(F)(F)C(F)(F)C(F)(F)C(F)(F)C(F)(F)C(F)(F)F | inactive | –
64 | O=C(O)C(F)(F)C(F)(F)C(F)(F)C(F)(F)C(F)(F)C(F)(F)C(F)(F)C(F)(F)Cl | – | 48.1 µM (active) and 45.1 µM (active)
65 | FC(F)(F)C(F)(F)C(F)(F)C(F)(F)C(F)(F)C(F)(F)C(F)(F)Br | inactive | –
66 | O=C(O)C(F)(F)C(F)(F)C(F)(F)C(F)(F)C(F)(F)C(F)(F)C(F)(F)C(F)(F)C(F)(F)C(F)(F)C(F)(F)C(F)(F)C(F)(F)F | inactive | –
67 | C=CC/C=C/C/C=C/C/C=C/C | inactive | –
68 | O=C(O)C(F)(OC(F)(F)C(F)(OC(F)(F)C(F)(F)C(F)(F)F)C(F)(F)F)C(F)(F)F (stereo not given) | inactive | –
69 | O=S(=O)(OCC(F)F)C(F)(F)F | inactive | –
70 | O=C(O)C(F)(F)C(F)(F)C(F)(F)C(F)(F)C(F)(F)C(F)(F)C(F)(F)C(F)(F)C(F)(F)C(F)(F)C(F)(F)C(F)(F)F | inactive | –
71 | N=C(N)C(F)(F)C(F)(F)C(F)(F)C(F)(F)C(F)(F)C(F)(F)C(F)(F)F | inactive | 53 µM (active)
72 | CCCCCCOC(=O)c1ccccc1O | inactive | 42.4 µM (active)
73 | C=C(C)C(=O)OCCC(F)(F)C(F)(F)C(F)(F)C(F)(F)C(F)(C(F)(F)F)C(F)(F)F | inactive | –
74 | CC(CCl)OP(=O)(OC(C)CCl)OC(C)CCl (stereo not given) | inactive | –
